From PubChem BioAssay (NCI)
This is part of a sample that, as a whole, favours compounds with a hit. Of some 83,000 tested, about 20% had one in any assay.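 Testing used 96-well plates and a 48-hour single-concentration exposure. Example: -40 means 40% of the starting cells died.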 Activity calls are given as the source filed them. How the source made its calls: active means growth percent below 10; inactive means the rest.

What was measured:
Assay in all cases: NCI-60 one-dose screen, 48 h (100 = growth as untreated, 0 = no growth, -100 = all killed)
Conditions in all cases: 10 µM unless noted
[1] = tested on: SK-MEL-2 melanoma
[2] = tested on: EKVX NSCLC
[3] = tested on: SN12C renal
[4] = tested on: UO-31 renal
[5] = tested on: TK-10 renal
[6] = tested on: ACHN renal
[7] = tested on: CAKI-1 renal
[8] = tested on: A498 renal
[9] = tested on: CCRF-CEM leukemia
[10] = tested on: MOLT-4 leukemia
[11] = tested on: SR leukemia
[12] = tested on: RPMI-8226 leukemia
[13] = tested on: OVCAR-8 ovarian
[14] = tested on: OVCAR-5 ovarian
[15] = tested on: OVCAR-4 ovarian
[16] = tested on: SK-OV-3 ovarian
[17] = tested on: IGROV1 ovarian
[18] = tested on: OVCAR-3 ovarian
[19] = tested on: HS 578T breast
[20] = tested on: NCI/ADR-RES ovarian

Measured: growth

Cc1ccc(C2CC(c3cccc(Nc4ccncc4)c3)=NN2c2ccc(Cl)cc2)cc1 (stereo not given)
active: [1] -74.8% | [2] -85.1% | [3] -95.8% | [4] -99.4% | [5] -80.9% | [6] -100% | [7] -94.7% | [8] -93.8% | [9] -30.8% | [10] -32.8% | [11] -12.4% | [12] -46% | [13] -35% | [14] -100% | [15] -83.2% | [16] -92.3% | [17] -92.7% | [18] -91.1% | [19] -55.9% | [20] -63%

CC(=O)c1c(C)[nH]c(-c2nc3ccc(N4CCN(C)CC4)cc3[nH]2)c1-c1ccccc1
active: [4] 5.51% | [7] 7.67% | [12] 3.67% | [19] 9.13%
inactive: [1] 48.6% | [2] 35.5% | [3] 37.7% | [5] 23.9% | [6] 19.4% | [8] 31.8% | [9] 49.1% | [10] 50.7% | [11] 28.4% | [13] 45.6% | [14] 34.8% | [15] 33.4% | [16] 20.5% | [17] 23.8% | [18] 28.8% | [20] 36.3%

COc1ccc(C(=O)/C=C/c2c(OC)cc(OC)cc2OC)c(OC)c1
inactive: [2] 59.1% | [3] 28.8% | [4] 31.8% | [5] 44.3% | [6] 26.9% | [8] 13.8% | [10] 33.6% | [11] 23.1% | [12] 13% | [13] 25.9% | [14] 31.5% | [15] 79.1% | [16] 10.9% | [17] 40.3% | [19] 54.1%
active: [1] -9.11% | [7] -1.02% | [9] 9.01% | [18] -33.3% | [20] -21.9%

CCN(CC)CCCCCCNc1cc(OC)cc2cccnc12
active: [9] -35.6% | [10] -57.3% | [11] -51.2% | [12] -8.8% | [18] -44.2%
inactive: [1] 114% | [2] 90.1% | [3] 89.4% | [4] 62.6% | [5] 130% | [6] 99.6% | [7] 90.4% | [8] 63.5% | [13] 20.7% | [14] 97.7% | [15] 44.6% | [16] 101% | [17] 88.8% | [19] 92.5% | [20] 82.9%

CN(C)C(=O)OCc1nc2c(N3CCOCC3)nc(-c3ccccc3)nc2n1C
inactive: [16] 59.7%
active: [1] -73.5% | [2] -56.8% | [3] -90.7% | [4] -100% | [5] -77.7% | [6] -99.8% | [7] -91.7% | [8] -32.3% | [9] -12% | [10] -3.34% | [11] 4.42% | [12] -30% | [13] -5.95% | [14] -85.5% | [15] -82.2% | [17] -95.2% | [18] -78.1% | [19] -35.2% | [20] -8.35%

O=C1NC(=S)NC(=O)C1=Cc1cccc(C=C2C(=O)NC(=S)NC2=O)c1
inactive: [1] 108% | [2] 99.9% | [3] 95.3% | [4] 91% | [5] 104% | [6] 113% | [7] 93.9% | [8] 93.1% | [9] 99.3% | [10] 102% | [11] 96.9% | [12] 101% | [13] 104% | [14] 110% | [15] 105% | [16] 110% | [17] 107% | [18] 108% | [19] 103% | [20] 102%

COc1ccc(-c2nc(N/N=C/c3ccco3)nc(N3CCOCC3)c2C#N)cc1
inactive: [1] 91.4% | [2] 82.3% | [3] 80.2% | [4] 28.7% | [5] 89.8% | [6] 78.3% | [7] 59% | [9] 74.2% | [10] 62.2% | [11] 60.2% | [12] 64% | [13] 88.6% | [14] 89.6% | [15] 78% | [16] 64.6% | [17] 37.3% | [18] 70.2% | [19] 80.6% | [20] 86.4%
active: [8] 6.67%

CCCCCCCCCCCCCCCC(=O)OC[C@@]1(O)C[C@@]23CC[C@@H]4C(C)(C)CCC[C@@]4(C)[C@@H]2CC[C@H]1C3
inactive: [1] 105% | [2] 109% | [3] 93.6% | [4] 84.7% | [5] 100% | [6] 106% | [7] 74.2% | [8] 97.7% | [9] 43.2% | [10] 57.3% | [11] 22.9% | [12] 81.9% | [13] 92.3% | [14] 108% | [15] 97.7% | [16] 113% | [17] 107% | [18] 103% | [19] 98.9% | [20] 102%

Cc1cccc(Oc2ccc(Nc3ncnc4ccc(NC(=O)CN(C)C)cc34)cc2Cl)c1
active: [11] 1.9% | [17] 3.8%
inactive: [1] 84.2% | [2] 31.6% | [3] 36.7% | [4] 23.3% | [5] 36% | [6] 16.8% | [7] 40.8% | [8] 58.7% | [9] 47.7% | [10] 25.9% | [12] 46.6% | [13] 57.3% | [14] 60.9% | [15] 45.2% | [16] 16% | [18] 40.7% | [19] 68% | [20] 47.2%

COc1ccccc1N1CCN(C(=O)c2ccc3nc(NC(=O)c4ccc(NCCc5ccccc5)c([N+](=O)[O-])c4)sc3c2)CC1
active: [11] 3.74% | [15] 2.92%
inactive: [1] 93.4% | [2] 89% | [3] 77.2% | [4] 60.1% | [5] 110% | [6] 90.6% | [7] 73.4% | [8] 79.6% | [9] 77.6% | [10] 95.4% | [12] 92.3% | [13] 81.6% | [14] 93.6% | [16] 92.4% | [17] 91.8% | [18] 70.3% | [19] 48.5% | [20] 89.6%

CC1CCN(C(=O)OCc2nc3nc(Cl)nc(N4CCOCC4)c3[nH]2)CC1
active: [1] -92% | [3] -61.4% | [4] -100% | [5] -91.8% | [6] -100% | [7] -73.8% | [9] -7.16% | [10] 0.0264% | [11] -28.6% | [12] -29.7% | [13] -29% | [14] -38.2% | [15] -54.1% | [17] -68% | [18] -92.8% | [19] -13.5% | [20] -18.6%
inactive: [2] 40.4% | [8] 42.2% | [16] 62.8%

Fc1ccc2nc3c(cc2c1)CSc1nnc(-c2ccc[nH]c2=S)n1N3
inactive: [1] 98.3% | [2] 94.2% | [3] 98.2% | [4] 82% | [5] 110% | [6] 94% | [7] 83.8% | [8] 92.1% | [9] 98.9% | [10] 101% | [11] 90.4% | [12] 95.5% | [13] 105% | [14] 95.4% | [15] 91.5% | [16] 86.9% | [17] 86.7% | [18] 109% | [19] 96.3% | [20] 103%

COc1ccc(C(=O)/C=C/c2cn(Cc3ccc(Cl)cc3)c3ccccc23)cc1
inactive: [1] 74.6% | [2] 89% | [3] 69.4% | [4] 53.7% | [5] 27.4% | [6] 62.1% | [9] 41.1% | [10] 39.8% | [11] 20.1% | [12] 70.7% | [13] 71% | [14] 13.4% | [15] 76.3% | [16] 57.4% | [17] 23.7% | [18] 57.6% | [19] 60% | [20] 38.4%
active: [7] 2.08% | [8] -6.05%

COc1ccc(-c2nc(SC)nc(N3CCOCC3)c2C#N)cc1
inactive: [1] 101% | [2] 97.7% | [3] 96.5% | [4] 67.4% | [5] 97.5% | [6] 94.3% | [7] 81.4% | [8] 63.1% | [9] 88.7% | [10] 87.6% | [11] 78.9% | [12] 91.2% | [13] 98.1% | [14] 99.7% | [15] 100% | [16] 89.4% | [17] 85% | [18] 98.5% | [19] 98.4% | [20] 94%

NC(=O)c1cccc(-c2cc(C(N)=O)ccc2Cl)c1
active: [8] -5.64% | [9] 7.74% | [11] 2.33% | [18] -0.229% | [19] 5.29%
inactive: [1] 34.5% | [2] 35.7% | [3] 50% | [4] 45.7% | [5] 51.2% | [6] 36.3% | [7] 31.8% | [10] 26.9% | [12] 14.3% | [13] 28.9% | [14] 51.3% | [15] 58.6% | [16] 88.9% | [17] 49.3% | [20] 19%
